This is a sample that favours compounds with a hit; in the whole collection about 3% have one here.
IP6K1 inhibitor: IP6K1 kinase inhibition. Q92551. IP6K1 kinase, ADP-Glo luminescence, 2 h; active compounds read low. activity change, % (series mostly up to about 58 µM). 140,000 compounds, 0.81% hits. AID 1645851; in the data active = activity change below about -25%
Target sequence (Q92551 whole entry, looked up): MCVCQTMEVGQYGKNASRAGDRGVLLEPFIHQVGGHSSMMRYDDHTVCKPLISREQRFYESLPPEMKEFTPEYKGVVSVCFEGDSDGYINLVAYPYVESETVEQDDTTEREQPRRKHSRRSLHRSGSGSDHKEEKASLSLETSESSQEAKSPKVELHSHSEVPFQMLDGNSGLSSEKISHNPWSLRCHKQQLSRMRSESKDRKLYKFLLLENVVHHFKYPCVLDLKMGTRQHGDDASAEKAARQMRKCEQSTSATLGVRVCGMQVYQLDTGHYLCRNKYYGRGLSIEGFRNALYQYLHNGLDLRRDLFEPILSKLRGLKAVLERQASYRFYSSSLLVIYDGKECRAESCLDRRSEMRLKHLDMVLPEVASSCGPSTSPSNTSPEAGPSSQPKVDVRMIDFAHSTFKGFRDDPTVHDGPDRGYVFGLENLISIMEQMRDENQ
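ADP-Glo luminescence measures ADP made by human IP6K1 during a 2 h RT reaction with ATP/IP6 (mix at 1.3 mM/130 uM); top library doses 57.5 and 19.1 uM final.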
KDM5B inh: KDM5B demethylase inhibition. Q9UGL1. KDM5B demethylase, FDH-coupled NADH fluorescence (FDH is formaldehyde dehydrogenase). Potency, µM (highest dose often 57.7 µM), hits mostly inhibitors. 220,000 compounds, 2.6% hits; also: nearly all actives have a fitted effect of over 70% in size
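Coupled FDH/NAD⁺ fluorescence readout. KDM5BΔAP 200 nM final; compound titration, 10 min RT preincubation; substrate mix 12.5 µM H3K4me3, 25 µM 2-OG, 50 µM Fe(II), 100 µM ascorbate, 0.25 mM NAD⁺, 0.25 U/mL FDH; ΔRFU over 30 min.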
HEK293 viab: reduces viability of HEK-293 SNCA reporter cells | 150,000 compounds, 0.12% hits | HEK-293-SNCA-luc viability, GF-AFC fluorescence, 24 h | Potency, µM (top dose mostly 57.1 µM), hits mostly cytotoxic | AID 1671193; also: nearly all actives have a fitted effect of over 30% in size
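Cytotoxicity counterscreen: after 24 h compound treatment of genome-edited SNCA-luciferase HEK-293 cells, live-cell protease substrate GF-AFC read by fluorescence after 30 min; activity scaled between DMSO (0%) and medium-only (-100%), curves Hill-fitted.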
SNCA expr inh: SNCA gene expression inhibition; Potency, µM (top dose mostly 57.2 µM), usual class: inhibitors; AID 1671194; 140,000 compounds, 0.17% hits; HEK-293 SNCA-luciferase knock-in, luminescence, 24 h; also: nearly all actives have a fitted effect of over 45% in size
A number is an active result; . = inactive; ? = inconclusive; / = not tested or not shown; ! = not active in a repeat. Unless noted, calls follow the shape of the dose curve; as a rule, active = well fitted curve in the direction sought with a large enough effect; inconclusive = small, poorly fitted or top-dose-only effect, or another doubt; inactive = no such curve, though single readings can be large; an effect the other way counts as inactive or inconclusive.

SMILES | IP6K1 inhibitor | KDM5B inh | HEK293 viab | SNCA expr inh
O=C(NCc1nnc2ccc(-c3ccc(Cl)cc3)nn12)C1(c2ccccc2)CC1 | . | 20µM | . | .
O=C1Nc2ccc(-c3cccc(C(F)(F)F)c3)cc2C(=O)N2CCN(C(=O)c3ccco3)C[C@@H]12 | . | 35.5µM | . | .
CC(=O)NCCNC(=O)CCc1ncc(-c2ccc(Cl)cc2Cl)o1 | / | . | / | /
NC(=O)c1ccc(COC(=O)CCC(=O)c2ccc(Cl)cc2)c([N+](=O)[O-])c1 | / | . | / | /
CC1C=CC(C)N1c1ncnc2c1CN(C1CCNC1)C(=O)CN2C (stereo not drawn) | . | 89µM | . | ?
COCCN1Cc2nc(-c3cc(F)cc(F)c3)ccc2OCC1=O | . | . | . | .
CSC(NS(=O)(=O)c1cccs1)=C(c1nc2ccccc2s1)c1nc2ccccc2s1 | / | . | / | /
O=C(Cc1ccccn1)NC1CCN(c2nc3ncccc3o2)CC1 | . | 25.1µM! | . | .
Cc1nonc1CN1CCN(C(C(=O)O)c2c[nH]c3ccc(Cl)cc23)CC1 (stereo not drawn) | / | . | / | /
Cc1noc([C@@H](C)NC(=O)c2cccs2)c1C(=O)O | . | . | . | .
O=C(NCc1cccs1)c1nc2sccn2c1-c1ccncc1 | . | / | ? | .
C#CCNC(=O)c1nc(-c2ccccc2)c2ccccn12 | . | 32µM | . | .
O=C(NCc1ccc(F)cc1)c1nc(-c2ccc(Cl)cc2Cl)c2ccccn12 | . | ? | . | .
COC(=O)CNC(=O)c1nc(C(C)(C)C)c2cnccn12 | . | 112µM | . | .
COCCNC(=O)c1ccc2nccn2c1 | . | 35.5µM | . | .
CC(C)Cc1nc2nccc(-c3ccc4c(c3)OCCCO4)n2n1 | . | 28.2µM | . | .
COc1ccc(C(=O)N2CCN(c3nccc(Nc4ccccc4OC)n3)CC2)cc1 | . | / | . | .
COC(=O)[C@@H]1Cc2nc[nH]c2CN1Cc1ccc(C)cc1 | . | ? | . | .
COc1ccc(NC(=O)N2C[C@@H]3C[C@H](C2)c2ccc(NC(=O)Nc4cccc(C#N)c4)c(=O)n2C3)cc1 | . | 28.2µM | . | ?
Cc1cccc(NC(NC(=O)c2ccc(Br)cc2)C(Cl)(Cl)Cl)c1 (stereo not drawn) | / | . | / | /
O=C1Cc2cc(C(=O)CSc3nnc(-c4ccncc4)o3)c(Cl)cc2N1 | / | . | / | /
CSc1ccc(NC(=O)N2CCc3nc4cc(-c5ccccc5)[nH]n4c(=O)c3C2)cc1 | . | 25µM | . | ?
O=C(Nc1ccc(Cl)nc1)c1ccc2ccnn2c1 | . | 32µM | . | .
Cc1cccc2nnc(N3CCN(C(=O)c4ccco4)CC3)n12 | . | 22.4µM | . | ?
O=[N+]([O-])c1cccc2nc(/C=C/c3cccc(O)c3)ccc12 | / | . | / | /
SMILES | IP6K1 inhibitor | KDM5B inh | HEK293 viab | SNCA expr inh
COc1ccc(C(=O)NC2CCN(c3cc(-c4cccs4)[nH]n3)C2)cc1OC (stereo not drawn) | . | 11µM | . | .
CCc1noc(-c2ccn3c(CNC(=O)Cc4ccccc4Cl)nnc3c2)n1 | . | 15.8µM | . | .
O=C(NCc1cccs1)c1nc(-c2ccccc2)c2ccccn12 | . | 11µM | . | ?
COCCN1CCN(Cc2ccc(-c3n[nH]c4c3C(=O)c3c(NC(=O)NN5CCOCC5)cccc3-4)cc2)CC1 | . | / | 0.15µM | /
CCOc1ccccc1/C=C/C(=O)c1cccc(O)c1 | / | . | / | /
O=C1COc2ccc(-c3cc(F)cc(F)c3)nc2CN1Cc1ccccc1 | . | 32µM | . | .
COc1cccc(-c2ccnc3nc(Cc4ccc(F)cc4)nn23)c1 | . | 25µM | . | .
C#CCNC(=O)c1cc(-c2ccc(Cl)cc2)nc2c1cnn2C | . | / | . | .
O=C1CN([S+](=O)([O-])c2ccc(F)cc2)CC(O)CN1C1Cc2ccccc2C1 (stereo not drawn) | . | / | / | /
COC(=O)c1ccc(-c2ccc(C=O)o2)cc1 | / | . | / | /
Cc1ccc(CNC(=O)Nc2cccc(-c3ccc(N4CCOCC4)nn3)c2)cc1 | . | . | . | .
COc1cc(OC)c(C(=O)N2CCCC[C@H](N(C)C)C2)cc1OC | . | . | . | .
COC(=O)C1C(C(=O)OC)C2(OC(c3ccccc3)=CC2=O)C12OC(c1ccccc1)=CC2=O (stereo not drawn) | / | . | / | /
Cc1c(-c2ccccc2F)[nH]c2ccc(CNC(=O)CCN3CCCO3)cc12 | . | 25µM | . | .
Cn1ncc2c(C(=O)NC3CCCC3)cc(-c3cccc(C(F)(F)F)c3)nc21 | . | / | / | /
